The values below come from PubChem BioAssay (NCATS).

Test [1] in a line: BET inhibitor-based combinations targeting novel dependencies in MECOM-rearranged (r) AML: SET-2 cell line (AID 2202231).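 For viability: plate controls were DMSO treated cells for no effect and wells without cells for full effect.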 Note: nearly all actives have a fitted effect of over 35% in size. The settings on record: SET-2 AML cells viability, CellTiter-Glo luminescence, 48 h; viability: stronger effect = lower value, concentration not given here. The procedure, abridged:
(§1)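 Each compound was tested at eleven concentrations on cells seeded at 500/well. After two days' incubation, ATP-based luminescence reported viability; responses relative to DMSO and blank wells yielded AUC and cell-line-centred Z-AUC.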
In general terms: ATP-based viability assays read luminescence as a measure of living cells.

The nature of test [2]: BET inhibitor-based combinations targeting novel dependencies in MECOM-rearranged (r) AML: MV-4-11 cell line (AID 2202233). Note: nearly all actives have a fitted effect of over 45% in size. The gist of the method:
(§2)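 First, 500 cells per well were seeded; next, drugs were pinned as 11-point doses; then plates sat 48 hr in the incubator; finally CellTiter-Glo was added and luminescence read, with AUC and Z-AUC computed.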

A short description of test [3]: BET inhibitor-based combinations targeting novel dependencies in MECOM-rearranged (r) AML: UCSD-AML1 cell line (AID 2202235). Note: nearly all actives have a fitted effect of over 40% in size. The gist of the method: as §2
A short description of test [4]: BET inhibitor-based combinations targeting novel dependencies in MECOM-rearranged (r) AML: AML-194 cell line (AID 2202237; note: nearly all actives have a fitted effect of over 40% in size). The gist of the method:
as §1

Test [5] is described as follows: BET inhibitor-based combinations targeting novel dependencies in MECOM-rearranged (r) AML: AML-191 cell line (AID 2202236; note: nearly all actives have a fitted effect of over 35% in size). The gist of the method: as §1
Test [6] can be described thus: BET inhibitor-based combinations targeting novel dependencies in MECOM-rearranged (r) AML: HNT-34 cell line (AID 2202234). Note: nearly all actives have a fitted effect of over 35% in size. The procedure, abridged: as §2
Test [7] in a line: BET inhibitor-based combinations targeting novel dependencies in MECOM-rearranged (r) AML: OCI-AML3 cell line (AID 2202232). Note: nearly all actives have a fitted effect of over 35% in size. The settings on record: Potency: OCI-AML3 viability. The gist of the method: as §1

Structures are written as SMILES. Records with an inconclusive call do not appear. A number with no mark means an inactive call. Active and inactive are the calls of the source. Calls come from the whole dose curve; as a rule, active = well fitted curve in the direction sought with a large enough effect; inconclusive = small, poorly fitted or top-dose-only effect, or another doubt; inactive = no such curve, though single readings can be large; an effect the other way counts as inactive or inconclusive.
Potency is the fitted concentration of half-maximal effect.

For `C=CC(=O)N[C@H]1CCOC[C@H]1Nc1ncc2cc(-c3c(Cl)c(OC)cc(OC)c3Cl)ccc2n1`, in test [1], the viability was 104%. The Potency in test [2] was 18.6 µM (active). In addition, the Potency entry in test [3] and in test [4] was “inactive” in each case.

In the case of `C=CC(=O)Nc1cc(N2CCN(CC)CC2)ccc1Nc1cc(N(C)C(=O)Nc2c(Cl)c(OC)cc(OC)c2Cl)ncn1`, in test [1], the viability was 112%. Further, in test [2], the Potency was 20.9 µM (active). In addition, the Potency entry in test [5] is “inactive”.

On to `CCc1cc(/C(C)=N/OCc2ccc(C3CCCCC3)c(C(F)(F)F)c2)ccc1CN1CC(C(=O)O)C1`, for which the Potency in test [1] is 16.6 µM (active); in test [2], 8.33 µM (active). For the same compound, the Potency result in test [3] and in test [4] was “inactive” each time.

In the case of `CN(CCOc1ccc(-c2ccc3c(c2)OCO3)cc1C(C)(C)C)CC(=O)O`, the viability in test [1] is 105%. Moreover, the Potency result in test [6], in test [3] and in test [4] was “inactive” throughout.

Turning to `C=CC[C@@H]1/C=C(\C)C[C@H](C)C[C@H](OC)[C@H]2O[C@@](O)(C(=O)C(=O)N3CCCC[C@H]3C(=O)O[C@H](/C(C)=C/[C@@H]3CC[C@@H](O)[C@H](OC)C3)[C@H](C)[C@@H](O)CC1=O)[C@H](C)C[C@@H]2OC`, the viability in test [1] is 51.4%. Also, the Potency is 23.5 µM (active) in test [6], 26.3 µM (active) in test [3], 18.6 µM (active) in test [5] and 20.9 µM (active) in test [4].

On to `COc1ccc(-c2ccc3c(N4CCOC[C@@H]4C)nc(N4CCOC[C@@H]4C)nc3n2)cc1CO`, for which the Potency in test [7] is 0.148 µM (active); in test [2] it was 0.132 µM (active).

As for `COC(=O)N(CC(=O)O)Cc1cccc(OCc2nc(-c3ccc(Cl)cc3)oc2C)c1`, in test [1], the viability was 89%. The Potency entry in test [3], in test [5] and in test [4] was “inactive” in each case.

Regarding `C=CC(=O)Nc1ccc(F)c(-c2ncnc3[nH]cc(C(=O)OCC)c23)c1`, in test [1], the viability was 83.4%. The Potency result in test [5] and in test [4] was “inactive” in each case.

As a reminder, the viability is a read-out of living cells in per cent, often relative to untreated cells.
